# Assay results published in PubChem BioAssay (NCATS).
# Results filed as inconclusive are left out. Where a call stands in place of a potency, no number is given. Activity calls are given as the source filed them. The call rests on the fitted dose curve; in most records, active means well fitted inhibition curve with a large enough effect; inconclusive means small, poorly fitted or top-dose-only effect; inactive means no such curve, though single readings can be large or run the other way.
# Tested on: Zika virus NS2B-NS3 protease (linked construct)
# Experiment: Primary screen NINDS Rhodamine qHTS for Zika virus inhibitors (AID 1347160); further: nearly all actives have a fitted effect of over 55% in size
# Conditions: purified NS2B-NS3 protease, Rhodamine110 substrate fluorescence; series mostly up to 57.1 µM
# Method in brief: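 In 10 mM Tris-HCl pH 8.0 containing 0.01% Tween 20, linked NS2B-NS3 protease (25 nM final) is exposed to test compounds for 15 min. Cleavage of 1.5 microM Rhodamine110 substrate is tracked by fluorescence over 15 min.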
row,Compound,Potency
1,CN1C(=O)N(c2ccc(C#N)c(C(F)(F)F)c2)C(=O)[C@]1(CO)c1ccccc1,inactive
2,CC12CCC3C(CCC4(O)CC(O)CCC34C=O)C1(O)CCC2C1=CC(=O)OC1 (stereo not given),inactive
3,C[C@@H]1C(=O)O[C@H]2[C@H](O)[C@@]34[C@@H]5OC(=O)[C@@]3(O[C@@H]3OC(=O)[C@@H](O)[C@@]34[C@H](C(C)(C)C)[C@H]5O)[C@@]12O,inactive
4,OC1(c2ccc(Cl)cc2)c2ccccc2C2=NCCN21 (stereo not given),inactive
5,CCC(C)(C#N)O[C@@H]1O[C@H](CO)[C@@H](O)[C@H](O)[C@H]1O (stereo not given in full),inactive
6,O=C(O)c1ccnc2cc(C(OCCN3CCCCC3)c3ccccc3Cl)[nH]c12 (stereo not given),inactive
7,CN1[C@@H]2CC[C@H]1CC(OC(=O)C1C=Nc3ccccc31)C2 (stereo not given in full),inactive
8,COC1C(O)C(OC2CCC3(C=O)C(CCC4C3CCC3(C)C(C5=CC(=O)OC5)CCC43O)C2)OC(C)C1OC1OC(CO)C(O)C(O)C1O (stereo not given),inactive
9,Cc1cccc(NC(=O)N[C@@H]2N=C(c3ccccc3)c3ccccc3N(C)C2=O)c1,inactive
10,COc1cc(C)[nH]c(=O)c1CNC(=O)c1c(C)n([C@H](C)C2CCOCC2)c2ccccc12,inactive
11,CO[C@H]1[C@H](O)[C@H](O[C@H]2CC[C@]3(C)C4CC[C@]5(C)[C@H](C6=CC(=O)OC6)CC[C@]5(O)C4CC[C@@H]3C2)O[C@@H](C)[C@@H]1O (stereo not given in full),inactive
12,COCC1OC(=O)c2coc3c2C1(C)C1=C(C3=O)C2CCC(=O)C2(C)CC1O (stereo not given),inactive
13,CCN1C[C@]2(COC)[C@H](O)C[C@H](OC)[C@]34[C@@H]5C[C@]6(O)[C@H](OC(=O)c7ccccc7)[C@@H]5[C@@](O)([C@H]([C@H](OC)[C@H]23)[C@@H]14)[C@@H](O)[C@@H]6OC,inactive
14,CC(C)(O)[C@H]1O[C@H]2CC[C@@]3(C)[C@@](O)(CC[C@H]4Cc5c([nH]c6ccccc56)[C@@]43C)C2=CC1=O,inactive
15,CC(=O)OC1CC(O)C(C)(C)C2CC(OC(C)=O)C3(C)C(CCC4(C)C(c5ccoc5)C(=O)C5OC543)C12C (stereo not given),inactive
16,OCCCCC#Cc1cncc(OC[C@@H]2CCN2)c1,inactive
17,C[C@]12CC[C@@H](O)C[C@H]1CC[C@@H]1[C@@H]2CC[C@]2(C)C(=O)CC[C@@H]12,inactive
18,O=C1C[C@@H]2OCC=C3CN4CC[C@]56c7ccccc7N1[C@H]5[C@H]2[C@H]3C[C@H]46,inactive

row,Compound,Potency
1,CCOc1ccccc1-n1c(C(C)N2CCN(C(=O)COc3ccc(Cl)cc3)CC2)nc2ccccc2c1=O (stereo not given),inactive
2,CN(C(=O)Cc1ccccc1)C(CN1CCCC1)c1ccccc1 (stereo not given),inactive
3,COc1cc(C(=O)O[C@H]2[C@@H]3C=CO[C@@H](O[C@@H]4O[C@H](CO)[C@@H](O)[C@H](O)[C@H]4O)[C@@H]3[C@@]3(CO)O[C@@H]23)ccc1O,inactive
4,COC(=O)N1CCN(C(=O)Cc2ccc(Cl)c(Cl)c2)[C@@H](CN2CCCC2)C1,inactive
5,C/C=C(\C)C(=O)OC1CC2C(C)(C)OC(=O)CC(OC(C)=O)C2(C)C2CC(OC(=O)C(C)C)C3(C)C(c4ccoc4)CC4OC43C12C (stereo not given),inactive
6,Cc1cc(C(=O)CN2CCCC2)c(C)n1-c1ccc(F)cc1,inactive
7,COC1CC(OC2CCC3(C=O)C(CCC4C3CCC3(C)C(C5=CC(=O)OC5)CCC43O)C2)OC(C)C1OC1OC(CO)C(O)C(O)C1O (stereo not given),inactive
8,CCN1C[C@]2(COC(=O)c3ccccc3N3C(=O)C[C@H](C)C3=O)CC[C@H](OC)[C@@]34[C@@H]5C[C@H]6[C@H](OC)[C@@H]5[C@](O)(C[C@@H]6OC)[C@](O)([C@@H](OC)[C@H]23)[C@@H]14,inactive
9,C[C@H](NC(=O)Cc1cc(F)cc(F)c1)C(=O)N[C@@H]1N=C(c2ccccc2)c2ccccc2N(C)C1=O,inactive
10,CC(=O)O[C@H]1C[C@@H](OC(C)=O)C(C)(C)C2C[C@@H](O)[C@]3(C)C(CC[C@@]4(C)[C@H](C5=CC(=O)OC5O)C[C@H]5O[C@]543)[C@]21C (stereo not given in full),inactive
11,CC1=C2C[C@H]3[C@@H](CC=C4C[C@@H](O)CC[C@@]43C)[C@@H]2CC[C@]12O[C@@H]1C[C@H](C)CN[C@H]1[C@H]2C,inactive
12,C=C[C@H]1CN2CC[C@H]1C[C@@H]2[C@@H](O)c1ccnc2ccccc12,inactive
13,C=C[C@H]1[C@H](O[C@@H]2O[C@H](CO)[C@@H](O)[C@H](O)[C@H]2O)OC=C2C(=O)OCC[C@H]21,inactive
14,COC1=CC(=O)O[C@@H](CCc2ccccc2)C1,inactive
15,CCc1c(C(=O)C(N)=O)c2c(OCC(=O)OC)cccc2n1Cc1ccccc1,inactive
16,Cc1cn(C[C@H](N)C(=O)O)c(=O)n(Cc2cc(-c3ccccc3)sc2C(=O)O)c1=O,inactive
17,CCC1NC(=O)C2C(Cl)C(Cl)CN2C(=O)C(C(C)O)NC(=O)CC(c2ccccc2)NC(=O)C(CO)NC1=O (stereo not given),inactive
